Structures can show the parent of a compound that is named as a salt. ± gives the standard deviation of the averaged measurements.

What all share (experiment): growth (OD600 after 10 h); higher = more growth (less inhibition)
Assay [1] relates to E. coli TESEC Alr+ wild-type control. Particulars: compound 0.1 mM; raw OD600 reference: median of DMSO wells 0.241, cell-free background 0.041. How it is done: (§1)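 TESEC Mtb Alr E. coli, or the Alr+ wild-type control, in 384-well plates with Prestwick library compounds at 0.1 mM and 1% DMSO, across arabinose induction levels of 1E3 to 1E7 nM. Growth is read as OD600 after 10 h at 37 °C in triplicate biological replicates.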

Assay [2] concerns E. coli TESEC Mtb Alr. Particulars: compound 0.1 mM. How it is done:
as §1

Assay [3] deals with E. coli TESEC Mtb Asd. To be noted: compound 0.1 mM. How it is done:
(§2)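 TESEC E. coli strains in which the native enzyme is deleted and replaced by arabinose-inducible Mtb Asd, DapB, CysH or TrpD, each grown in its selective medium. Strains were screened against the Prestwick library at 0.1 mM and 1% DMSO in 384-well format at low and high arabinose induction. Growth is read as OD600 after 10 h in triplicate.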

For assay [4], the system named is E. coli TESEC Mtb DapB. To be noted: compound 0.1 mM. Here is the method:
as §2

Assay [5] relates to E. coli TESEC Mtb Alr. To be noted: compound 0.1 mM. Here is the method: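 TESEC Mtb Alr E. coli (ΔaraC ΔtolC ΔentC Δalr ΔdadX, arabinose-inducible Mtb Alr) or the Alr+ wild-type control strain, grown in defined M9-fructose medium without D-alanine in 96-well plates with Prestwick library compounds at 0.1 mM and 1% DMSO. Low Alr induction is 0.1 µM arabinose and high induction is 10 mM arabinose.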
This is another data set of the same source.

The mark [6] stands for this setting: arabinose 1000 nM, raw OD600 reference: median of DMSO wells 0.294, cell-free background 0.041.
Where [7] appears, read: arabinose 10000 nM, raw OD600 reference: median of DMSO wells 0.264, cell-free background 0.041.
[8] abbreviates: arabinose 100000 nM, raw OD600 reference: median of DMSO wells 0.201, cell-free background 0.041.
Setting [9] is: arabinose 1000000 nM, raw OD600 reference: median of DMSO wells 0.193, cell-free background 0.041.
The mark [10] stands for this setting: arabinose 10000000 nM, raw OD600 reference: median of DMSO wells 0.146, cell-free background 0.041.
Setting [11] is: arabinose induction (level): High, raw OD600 reference: median of DMSO wells 0.331, cell-free background 0.041.
Setting [12] is: arabinose induction (level): Low, raw OD600 reference: median of DMSO wells 0.417, cell-free background 0.041.
Setting [13] is: arabinose induction (level): High, raw OD600 reference: median of DMSO wells […], cell-free background 0.041.
[14] abbreviates: arabinose induction (level): Low, raw OD600 reference: median of DMSO wells 0.227, cell-free background 0.041.
Where [15] appears, read: arabinose 100 nM, raw OD600 reference: median of DMSO wells 0.413, cell-free background 0.052.
Where [16] appears, read: arabinose 10000000 nM, raw OD600 reference: median of DMSO wells […], cell-free background 0.052.

Regarding `O=C(O)Cc1ccccc1Nc1c(Cl)cccc1Cl` [Diclofenac sodium], the growth worked out at 0.1279 ± 0.00065 in assay [1]; 0.137 ± 0.0017 in assay [2] (setting [6]); 0.132 ± 0.0064 in assay [2] (setting [7]); 0.149 ± 0.006 in assay [2] (setting [8]); 0.103 ± 0.004 in assay [2] (setting [9]); 0.131 ± 0.0017 in assay [2] (setting [10]). Also, the growth in assay [3] (setting [11]) worked out at 0.172 ± 0.014; in assay [3] (setting [12]) it was 0.179 ± 0.01; in assay [4] (setting [13]) it was 0.166 ± 0.0086; in assay [4] (setting [14]), 0.172 ± 0.014; in assay [5] (setting [15]) it was 0.329 ± 0.037; in assay [5] (setting [16]), 0.214 ± 0.015.

For the molecule `CN(C)CCC=C1c2ccccc2CCc2ccccc21` [Amitryptiline hydrochloride], the growth in assay [1] stood at 0.1735 ± 0.0011; in assay [2] (setting [6]) it was 0.218 ± 0.0042; in assay [2] (setting [7]) it was 0.247 ± 0.0093; in assay [2] (setting [8]) it was 0.195 ± 0.012; in assay [2] (setting [9]), 0.08457 ± 0.00076; in assay [2] (setting [10]), 0.152 ± 0.0021. The growth came out at 0.146 ± 0.0079 in assay [3] (setting [11]); 0.273 ± 0.011 in assay [3] (setting [12]); 0.195 ± 0.019 in assay [4] (setting [13]); 0.232 ± 0.047 in assay [4] (setting [14]); 0.403 ± 0.015 in assay [5] (setting [15]); 0.182 ± 0.031 in assay [5] (setting [16]).

For the molecule `CCC(=O)O[C@]1(C(=O)CCl)[C@@H](C)C[C@H]2[C@@H]3CCC4=CC(=O)C=C[C@]4(C)[C@@]3(F)[C@@H](O)C[C@@]21C` [Clobetasol propionate], the growth in assay [1] amounted to 0.148 ± 0.0028; in assay [2] (setting [6]), 0.19 ± 0.034; in assay [2] (setting [7]) it was 0.186 ± 0.011; in assay [2] (setting [8]) it was 0.161 ± 0.01; in assay [2] (setting [9]), 0.0968 ± 0.0071; in assay [2] (setting [10]), 0.156 ± 0.0017. Moreover, the growth in assay [3] (setting [11]) worked out at 0.264 ± 0.097; in assay [3] (setting [12]), 0.178 ± 0.017; in assay [4] (setting [13]), 0.145 ± 0.019; in assay [4] (setting [14]) it was 0.169 ± 0.021; in assay [5] (setting [15]) it was 0.407 ± 0.015; in assay [5] (setting [16]) it was 0.122 ± 0.05.

For the molecule `CCN1CCCC1CNC(=O)c1cc(S(N)(=O)=O)ccc1OC` (stereo not drawn) [Sulpiride], the growth in assay [1] amounted to 0.2503 ± 0.0019; in assay [2] (setting [6]), 0.291 ± 0.012; in assay [2] (setting [7]) it was 0.248 ± 0.0039; in assay [2] (setting [8]), 0.198 ± 0.02; in assay [2] (setting [9]), 0.174 ± 0.0021; in assay [2] (setting [10]), 0.147 ± 0.0072. Also, the growth came out at 0.309 ± 0.099 in assay [3] (setting [11]); 0.423 ± 0.023 in assay [3] (setting [12]); 0.221 ± 0.037 in assay [4] (setting [13]); 0.253 ± 0.024 in assay [4] (setting [14]); 0.419 ± 0.0074 in assay [5] (setting [15]); 0.35 ± 0.017 in assay [5] (setting [16]).

Consider `Nc1ncnc2c1ncn2[C@@H]1O[C@H](CO)[C@@H](O)[C@@H]1O` [Vidarabine], for which the growth was 0.206 ± 0.012 in assay [1]; 0.273 ± 0.022 in assay [2] (setting [6]); 0.243 ± 0.011 in assay [2] (setting [7]); 0.145 ± 0.0058 in assay [2] (setting [8]); 0.148 ± 0.0035 in assay [2] (setting [9]); 0.138 ± 0.004 in assay [2] (setting [10]). Moreover, the growth in assay [3] (setting [11]) was found to be 0.36 ± 0.077; in assay [3] (setting [12]), 0.383 ± 0.0057; in assay [4] (setting [13]) it was 0.171 ± 0.03; in assay [4] (setting [14]), 0.21 ± 0.048; in assay [5] (setting [15]), 0.429 ± 0.012; in assay [5] (setting [16]), 0.306 ± 0.0082.

On to `CCCCC1=NC2(CCCC2)C(=O)N1Cc1ccc(-c2ccccc2-c2nnn[nH]2)cc1` [Irbesartan], for which the growth was determined as 0.152 ± 0.0053 in assay [1]; 0.227 ± 0.0037 in assay [2] (setting [6]); 0.21 ± 0.011 in assay [2] (setting [7]); 0.121 ± 0.0023 in assay [2] (setting [8]); 0.0979 ± 0.0024 in assay [2] (setting [9]); 0.13 ± 0.0027 in assay [2] (setting [10]). In addition, the growth in assay [3] (setting [11]) is 0.198 ± 0.03; in assay [3] (setting [12]), 0.21 ± 0.029; in assay [4] (setting [13]) it was 0.204 ± 0.014; in assay [4] (setting [14]), 0.263 ± 0.048; in assay [5] (setting [15]), 0.346 ± 0.012; in assay [5] (setting [16]), 0.167 ± 0.014.

Regarding `CCn1cc(C(=O)O)c(=O)c2cnc(N3CCCC3)nc21` [Piromidic acid], the growth stood at 0.228 ± 0.0041 in assay [1]; 0.314 ± 0.026 in assay [2] (setting [6]); 0.267 ± 0.0056 in assay [2] (setting [7]); 0.161 ± 0.019 in assay [2] (setting [8]); 0.182 ± 0.0092 in assay [2] (setting [9]); 0.145 ± 0.0049 in assay [2] (setting [10]). The growth in assay [3] (setting [11]) amounted to 0.288 ± 0.037; in assay [3] (setting [12]) it was 0.432 ± 0.015; in assay [4] (setting [13]), 0.208 ± 0.016; in assay [4] (setting [14]), 0.239 ± 0.025; in assay [5] (setting [15]), 0.12 ± 0.021; in assay [5] (setting [16]) it was 0.105 ± 0.015.

Regarding `CN(N=O)C(=O)N[C@H]1C(O)O[C@H](CO)[C@@H](O)[C@@H]1O` (mixture of isomers) [Streptozotocin], the growth stood at 0.197 ± 0.0036 in assay [1]; 0.259 ± 0.028 in assay [2] (setting [6]); 0.2526 ± 0.0016 in assay [2] (setting [7]); 0.147 ± 0.0062 in assay [2] (setting [8]); 0.14 ± 0.0077 in assay [2] (setting [9]); 0.0717 ± 0.0018 in assay [2] (setting [10]). The growth is 0.243 ± 0.0054 in assay [3] (setting [11]); 0.305 ± 0.045 in assay [3] (setting [12]); 0.192 ± 0.016 in assay [4] (setting [13]); 0.206 ± 0.015 in assay [4] (setting [14]); 0.378 ± 0.019 in assay [5] (setting [15]); 0.0602 ± 0.0034 in assay [5] (setting [16]).

As to `CNCCCN1c2ccccc2CCc2ccccc21` [Desipramine hydrochloride], the growth in assay [1] turned out to be 0.184 ± 0.0044; in assay [2] (setting [6]), 0.228 ± 0.021; in assay [2] (setting [7]) it was 0.275 ± 0.013; in assay [2] (setting [8]), 0.199 ± 0.021; in assay [2] (setting [9]), 0.1277 ± 0.00069; in assay [2] (setting [10]), 0.168 ± 0.0031. Further, the growth in assay [3] (setting [11]) was 0.157 ± 0.011; in assay [3] (setting [12]), 0.222 ± 0.03; in assay [4] (setting [13]), 0.171 ± 0.014; in assay [4] (setting [14]), 0.202 ± 0.0094; in assay [5] (setting [15]), 0.403 ± 0.01; in assay [5] (setting [16]), 0.287 ± 0.011.

For the origin of these results see the supplement of paper PMC9262897, “Low-cost anti-mycobacterial drug discovery using engineered E. coli” (Nature Communications, 2022).
